Assay outcomes: PubChem BioAssay, National Center for Advancing Translational Sciences (NCATS)
In the library only some 7.6% were active in any assay of this set; here they are far more common.
ELG1 repair inh = qHTS screen for small molecules that inhibit ELG1-dependent DNA repair in human embryonic kidney (HEK293T) cells expressing luciferase-tagged ELG1 | HEK293T ELG1-luciferase reporter, luminescence, 16 h; DNA damage induced by 5-fluorouridine | Potency, µM (highest dose often 46.1 µM), usual class: inhibitors | hit rate 2.3% among 330,000 | AID 504467, 2011; further: nearly all actives have a fitted effect of over 55% in size
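HEK293T cells expressing luciferase-tagged ELG1 (2,000/well) received 5-Fluorouridine plus compound or DMSO for 16 hr at 37 °C. Luciferase was read by ONE-Glo luminescence after 30 min at room temperature.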
p53 reactivation = qHTS assay for re-activators of p53 using a Luc reporter | H1299 p53-A138V BP100-luciferase reporter, luminescence, 24 h | Potency, µM (series often up to 92.2 µM), actives largely listed as activators | hit rate 0.063% among 320,000; further: nearly all actives have a fitted effect of over 45% in size
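H1299 (p53-null), stable ts p53-A138V + BP100-Luc; 1000 cells/well, Opti-MEM/10% FBS; cpd 4 pt, 1:5; 24 h, 37 deg C, 5% CO2; detection reagent 10 min RT; luminescence.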
RORgamma inh = qHTS for inhibitors of ROR gamma transcriptional activity | Potency, µM (titrated, usually from 53.6 µM), hits mostly inhibitors | AID 2551, 2010 | hit rate 5.4% among 310,000 | Drosophila S2 Gal4-RORgamma UAS-luciferase reporter, 20 h | Nuclear receptor ROR-gamma (Mus musculus), P51450; further: nearly all actives have a fitted effect of over 60% in size
Target sequence (P51450 whole entry, looked up, the tested form may be a part): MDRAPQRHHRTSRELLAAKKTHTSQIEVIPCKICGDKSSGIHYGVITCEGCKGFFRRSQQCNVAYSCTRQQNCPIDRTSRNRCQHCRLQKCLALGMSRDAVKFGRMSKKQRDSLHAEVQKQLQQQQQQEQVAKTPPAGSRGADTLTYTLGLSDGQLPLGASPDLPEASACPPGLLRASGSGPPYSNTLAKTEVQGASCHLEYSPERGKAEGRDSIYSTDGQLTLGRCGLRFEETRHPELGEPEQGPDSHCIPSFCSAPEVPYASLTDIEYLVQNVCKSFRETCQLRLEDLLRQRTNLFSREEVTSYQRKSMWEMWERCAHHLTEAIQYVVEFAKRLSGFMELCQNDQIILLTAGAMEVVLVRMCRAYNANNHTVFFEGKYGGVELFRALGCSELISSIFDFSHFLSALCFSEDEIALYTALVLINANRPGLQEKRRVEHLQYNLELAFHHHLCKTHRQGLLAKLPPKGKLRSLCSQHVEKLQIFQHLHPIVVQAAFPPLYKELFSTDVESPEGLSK
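Stable Schneider cell line, Gal4 DNA-binding domain fused to ROR gamma, UAS-luciferase. Cmpd 1 hr RT → CuSO4 700 uM final → 20 hr RT → luciferase reagent 10 min → luminescence.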
Giardia killer = Small Molecules that selectively kill Giardia lamblia: qHTS; Giardia lamblia trophozoite viability; activity change, % at 7.66 µM, hits read low; hit rate 0.15% among 340,000; AID 540267, 2011; in the data active means activity change below about -80%; inconclusive means between about -30% and that limit;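 further: parasites exposed to compound for two days anaerobically before the ATP read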
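Luminescence from cellular ATP indicates surviving trophozoites (100 cells/well) following 48 hrs anaerobic compound treatment at 37 deg C; signal develops 15-30 min at room temperature.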
BRCA1 expr act = qHTS Assay to Identify Small Molecule Activators of BRCA1 Expression. AID 624202, 2012. Potency, µM (doses to about 46.1 µM), usual class: activators. hit rate 1.1% among 380,000. MCF7-BRCA1-FFLuc reporter, luminescence, 48 h; response scale: scaled: vehicle 0%, 10 µM genistein 100%; further: nearly all actives have a fitted effect of over 80% in size
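Activators of BRCA1 expression were detected as increased firefly luciferase luminescence in engineered MCF7 cells after 48 h compound incubation. Signals were scaled to genistein 10 microM as full activation.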
VP16 counter = VP16 counterscreen qHTS for inhibitors of ROR gamma transcriptional activity | Drosophila S2 Gal4-VP16 UAS-luciferase, luminescence, 20 h | Potency, µM (highest dose often 53.6 µM), actives largely listed as inhibitors | hit rate 3.5% among 310,000 | AID 2546, 2010;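 further: Gal4-VP16 expression switched on by copper sulfate through the metallothionein promoter; nearly all actives have a fitted effect of over 50% in size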
Hits are given with their value; i = inactive; ? = inconclusive; nt = not tested or not shown; [ ] = dose if it differs, or a comment. Unless noted, the call rests on the fitted dose curve; in most records, active means well fitted curve in the direction sought with a large enough effect; inconclusive means small, poorly fitted or top-dose-only effect, or another doubt; inactive means no such curve, though single readings can be large; an effect the other way counts as inactive or inconclusive.

SMILES	ELG1 repair inh	p53 reactivation	RORgamma inh	Giardia killer	BRCA1 expr act	VP16 counter
CC(C)(C)S(=O)(=O)N1Cc2cc(=O)n(Cc3ccccc3)c(CCO)c2[C@@H]1CCO	nt	nt	nt	i	i	nt
CN(C)S(=O)(=O)N(CC(=O)N1CCN(Cc2ccccc2)CC1)c1ccccc1	i	i	i	i	i	i
Cc1cccc(CS(=O)(=O)c2ncc(Cl)c(C(=O)NCc3ccc4c(c3)OCO4)n2)c1	i	i	6.3µM	?	i	3.2µM
O=C(CCC1CCCCC1)Nc1ccccc1O	?	?	?	i	i	i
Nc1ccccc1C(=O)NCc1ccc(Cl)cc1	i	i	i	i	i	i
CC(C)Cn1c(C(C)C)nc([N+](=O)[O-])c1Sc1ccc(Cl)cn1	i	?	i	i	i	i
CC(C)(OC(=O)c1ccc(C(F)(F)F)cc1)c1cc2ccccc2c(=O)o1	i	i	nt	i	i	nt
S=c1[nH]nc(COc2ccccc2)n1/N=C/c1ccc(Cl)cc1Cl	i	i	7.1µM	i	i	i
Cc1ccc(C(C(=O)NCC2CCCO2)N(Cc2ccccc2)C(=O)c2ccc(-c3ccccc3)[nH]2)o1 (stereo not given)	16.4µM	i	?	i	i	?
CCC(=O)Nc1nnc(/C=C/c2ccccc2)s1	?	i	i	i	?	i
Cc1cccc(NC(=O)COc2ccc(Br)cc2/C=N/O)c1	?	?	5.6µM	i	4.5µM	5µM
COc1ccc(C(=O)N2CCN=C2SC)cc1	i	i	i	i	i	i
CS(=O)(=O)c1ccccc1C(=O)Nc1nc2ccccc2[nH]1	i	i	i	i	i	i
CCCCC(=O)OCc1nc2ccccc2s1	?	?	?	i	i	i
COc1ccc(OC)c2nc3c(cc12)CCC3	i	i	15.8µM	i	i	?
COC(=O)Nc1ccc(S(=O)(=O)N2CCCC(C(=O)Nc3cccc4c3OCCO4)C2)cc1 (stereo not given)	20.6µM	i	i	i	i	i
CCOc1ccc(OCc2ccc(C(=O)N3CCCC3)o2)cc1	i	i	2.5µM	i	i	i
COc1ccc(OC)c(NC(=S)NCc2ccccc2OC)c1	i	i	7.1µM	i	i	i[10 µM]
CCOC(=O)C1CCCN(C(=S)NC(=O)/C=C/c2ccc(F)cc2)C1 (stereo not given)	i	i	10µM	i	i	7.1µM
CN(c1ccccc1)S(=O)(=O)c1ccc(NC(=O)c2ccccc2)cc1	?	i	?	i	i	i
CC1CCCCN1C(=S)NCCc1ccccc1 (stereo not given)	?	?	i	i	i	?
O=C(NCc1cccnc1)C(=O)Nc1nc(C23CC4CC(CC(C4)C2)C3)cs1	?	i	?	i	i	i
CC(NC(=O)Nc1ccc(F)cc1F)c1ccc2c(c1)OCO2 (stereo not given)	i	i	i	i	i	i
CCCN1C(=O)S/C(=C\c2ccc(N3CCOCC3)o2)C1=O	?	i	5.6µM	i	i	4.5µM
O=C(N/N=C/c1cc(O)ccc1Br)c1cccnc1	?	i	1.78µM	i	i	1.26µM
SMILES	ELG1 repair inh	p53 reactivation	RORgamma inh	Giardia killer	BRCA1 expr act	VP16 counter
CCOC(=O)c1nc(N/N=C/c2ccccc2)sc1Br	i	nt	18µM	i	i	?
COc1cccc2sc(N3CCN(C(=O)c4ccc([N+](=O)[O-])o4)CC3)nc12	?	i	nt	-87	i	nt
O=C(N/N=C/c1cccs1)c1c[nH]c2ccccc12	?	i	?	i	i	i
CNC(=O)c1[nH]cnc1C(=O)N[C@@H](C)C(=O)OC(C)(C)C	i	i	i	i	i	i
CC(=O)Nc1ccc(S(=O)(=O)N2CCN(c3ncccn3)CC2)cc1	i	i	i[1.91 µM]	i	i	i
CSc1cccc(NC(=O)COc2cccc3ccccc23)c1	i	i	i	i	i	i
CCOc1ccc(C(=O)c2oc3ccccc3c2NC(=O)c2cc(-c3ccccc3)on2)cc1	nt	nt	nt	nt	i	nt
CCOC(=O)c1c(NC(=O)CSc2nnnn2-c2ccc3c(c2)OCO3)sc(C)c1C	i	i	i	i	i	i
COc1ccc(/C=N/Nc2nonc2N)cc1OC	?	i	?	i	i	i
COC(=O)c1cccc(S(=O)(=O)N(Cc2ccco2)Cc2cc3cc(OC)ccc3[nH]c2=O)c1	15µM	i	i	i	i	i
O=C(NCc1ccco1)c1c2c(nc3ccccc13)CCC2	i	i	i	i	i	i
CN(C)CC(C(=O)c1ccccc1)c1ccccc1 (stereo not given)	16.4µM	i	7.08µM	?	i	7.08µM
Cc1ccc(OC(C)c2nnc(N)s2)cc1Cl (stereo not given)	i	i	i	i	i	i
Cc1cc(/C=N/NC(=O)c2cccc([N+](=O)[O-])c2)c(C)n1-c1ccc(Cl)cc1Cl	?	i	1.78µM	i	i	6.31µM
Cc1onc(-c2ccccc2Cl)c1C(=O)Nc1ccc(-c2cn3cccnc3n2)cc1	13µM	i	i	i	i	i
O=C(Cc1ccccc1)Nc1cccc(N2C(=O)C=CC2=O)c1	i	i	3.5µM	i	?	5µM
O=[N+]([O-])/C=C/c1cc2ccccc2[nH]1	i	i	10µM	i	i	?
O=C(NCCCn1ccnc1)C(=O)NCc1ccccc1	i	i	i	i	i	i
CC(=O)c1ccc(NC(=S)NC(=O)/C=C/c2ccc(F)cc2)cc1	?	i	?	i	i	i
COc1cc(OC)c(N(C)C(=O)c2c(C)oc3ncnc(N4CCCCC4)c23)cc1Cl	nt	nt	nt	nt	i	nt
CCOC(=O)C1(C)CCCN1C(=O)c1cccc(OC)c1 (stereo not given)	nt	nt	nt	nt	i	nt
CN(Cc1ccon1)C(=O)CCc1nnc(CCCCc2ccccc2)o1	i	i	i	i	i	i
Cc1cc(NC(=O)c2ccco2)cc(-c2nc3ccccc3o2)c1O	nt	nt	nt	nt	i	nt
COc1ccc2c(c1)c1c(c(=O)n(-c3ccc(F)c(Cl)c3)c(=O)n1CC(=O)N1CCCC1)n2C	nt	nt	nt	nt	i	nt
CCN(CC)C(=O)C1=C(C)N(CCCOC)C(=O)C(CC(=O)NC2CC2)C1 (stereo not given)	nt	nt	nt	nt	i	nt
O=[N+]([O-])c1cc(-c2nnc(N3CCOCC3)c3ccccc23)ccc1N1CCOCC1	?	i	?	i	i	i
